Assay outcomes: PubChem, National Center for Advancing Translational Sciences (NCATS)
HT1080NT lethal – kills 2HG-producing HT-1080-NT fibrosarcoma cells. AID 686970. Potency, µM (top dose mostly 46.1 µM), without a hit: at the top dose activity, negative = less viability, hits mostly cytotoxic. HT-1080-NT fibrosarcoma viability, CellTiter-Glo ATP luminescence, 48 h. actives 1.6% (n = 360,000);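 note: NT is the 2HG producing partner of a matched IDH1 knockdown line; 0% = DMSO-treated cells and -100% = media-only wells without cells; nearly all actives have a fitted effect of over 55% in size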
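A 48-hour cytotoxicity screen used HT-1080-NT cells plated 2 hours before compound delivery. ATP-based CellTiter-Glo luminescence measured viability, normalized to DMSO and no-cell controls.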
ATXN2 expr inh – ATXN2 expression inhibition | HEK-293 ATXN2-luciferase reporter, luminescence, 24 h | Potency, µM (top dose mostly 57 µM), for the others: at the top dose activity change, negative = inhibition, hits mostly inhibitors | actives 0.72% (n = 360,000) | AID 1745845; note: % is set by controls: 0 for no effect and ±100 for the full control effect; nearly all actives have a fitted effect of over 55% in size
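ATXN2-luciferase reporter cells (luciferase flanked by upstream and downstream ATXN2 gene portions) were treated 24 h at 37 °C with compounds at up to 57 uM. SteadyGlo luminescence gave expression; GF-AFC fluorescence gave viability.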
S2 tox – reduces viability in counter-screen for ATXN expression inhibitors | S2 cells (HEK-293 line with an ATXN2-luciferase reporter) viability, CellTiter-Fluor protease fluorescence, 24 h | Potency, µM (series often up to 56.7 µM), most hits filed as cytotoxic | actives 0.49% (n = 400,000); note: nearly all actives have a fitted effect of over 40% in size
TGFb inhibitor – blocks TGF-b signaling. HepG2 CAGA-GFP TGF-b/SMAD3 reporter, GFP fluorescence, 18 h; TGF-beta stimulated, 500 pg/mL final. Potency, µM (titrated, usually from 46.1 µM), for the others: top-dose activity, negative = inhibition, usual class: inhibitors. actives 1.2% (n = 410,000). AID 588855; note: % is set by controls: 0 for no effect and ±100 for the full control effect; nearly all actives have a fitted effect of over 65% in size
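Inhibition of TGF-beta-driven CAGA-GFP reporter expression in HEPG2 cells is measured by cellular GFP fluorescence after 18 h stimulation with 500 pg/mL recombinant TGF-beta in 1% FBS medium at 37 degrees C.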
HT1080 IDH1KD tx – toxicity to HT-1080 IDH1 knockdown cells (counter line) | HT-1080 IDH1 knockdown viability, ATP luminescence, 48 h | Potency, µM (doses to about 46.1 µM), inactives show at the highest dose activity, negative = toxicity, hits mostly cytotoxic | actives 2% (n = 360,000);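 note: 0% = DMSO wells and -100% = cell-free medium wells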
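Using the IDH1-knockdown HT-1080 line run in the same batch and compound series as the NT line, viability after 48 h at 37 °C was determined by CellTiter-Glo luminescence and expressed as % activity.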
HepG2 tox – counter-screen for TGF-b inhibitors: cytotoxicity in HepG2 cells | HepG2 CAGA-GFP viability, ATP luminescence, 18 h | Potency, µM (doses to about 46.1 µM), for the others: at the top dose activity change, negative = cytotoxicity, most hits filed as cytotoxic | actives 0.76% (n = 410,000)
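CellTiter-Glo luminescence gave cytotoxicity after 18 hours at 37 degrees C. The cells were HepG2 CAGA-GFP in 1% FBS DMEM, stimulated with 500 pg/mL TGF-beta after compound addition. %Activity was normalised to no-cell wells (complete cell-killing) and DMSO (no toxicity), and curves were fitted and classified.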
Starred values were filed as active, the others as inactive; i = inactive; ? = inconclusive; / = no result given; [ ] = remark or other dose. Only some compounds are listed: those with a hit (about 3.8% of all), similar ones and a draw of the others. Calls come from the whole dose curve; as a rule, active = well fitted curve in the direction sought with a large enough effect; inconclusive = small, poorly fitted or top-dose-only effect, or another doubt; inactive = no such curve, though single readings can be large; an effect the other way counts as inactive or inconclusive. Potency is the fitted concentration of half-maximal effect.

SMILES	HT1080NT lethal	ATXN2 expr inh	S2 tox	TGFb inhibitor	HT1080 IDH1KD tx	HepG2 tox
COc1ccc(Cl)cc1NC(=O)CCCS(=O)(=O)c1nc(-c2ccc(OC)c(OC)c2)cc(C(F)(F)F)n1	/	/	/	2.82µM*	/	14.1µM*
CS(=O)(=O)c1ccc(C(=O)OCC(=O)N2CCc3ccccc32)cc1[N+](=O)[O-]	/	/	/	?	/	-12.2%
C=CCC[C@H](Cc1ccc(F)cc1)C(=O)OC[C@@H](Cc1c[nH]c2ccccc12)NC(=O)[C@@H](CC=C)CC(=O)N(CCO)Cc1ccccc1	?	?	15.8µM*	?	?	-3.9%
CC(C)=CCC[C@H](C)CC1Cc2[nH]c(=S)[nH]c(=O)c2C(c2ccc(F)cc2)O1 (stereo partly drawn)	1.3%	-6.7%	?	12.6µM*	0.0%	14.1µM*
CCOc1ccc(C(=O)N2CCC(c3ccncc3)CC2)cc1	/	-25.9%	i	?	/	-17.5%
N#CC(=Cc1ccc(-c2ccccc2)cc1)C(=O)c1ccccc1	-0.4%	9.2%	i	-28.4%	-9.4%	-39.9%
OC[C@@H]1CN(Cc2ccc(-c3ccccc3)cc2)C[C@H](n2cnc3c(NCc4ccncc4)ncnc32)O1	?	0.0%	?	?	23.1µM*	-23.2%
C/C=C/COC(=O)c1[nH]c2c(c1C)C(=O)CC(c1ccco1)C2 (stereo not drawn)	1.03µM*	?	?	?	0.651µM*	-9.8%
COc1ccc2nc(NC(=O)c3nc(S(=O)(=O)Cc4ccccc4F)ncc3Cl)sc2c1	/	/	/	?	/	-98.6%
CC(NC(=O)c1cccnc1)c1nnc2n1CCN(Cc1ccc(F)cc1F)CC2 (stereo not drawn)	/	/	i	/	/	/
O=C1C2C3C=CC(C4CC34)C2C(=O)N1/N=C/c1ccc([N+](=O)[O-])o1 (stereo not drawn)	2.59µM*	?	?	-19.7%	2.59µM*	-14.0%
CN1CCN(S(=O)(=O)c2ccc(NC(=O)Nc3cccc(Cl)c3)cc2)CC1	20.6µM*	6.8%	i	?	18.4µM*	-11.8%
CCC1C(=O)NCCN1Cc1ccc2c(c1)CN(Cc1ccc(F)c(OC)c1)CCO2 (stereo not drawn)	/	/	i	/	/	/
CC(C)=CCC/C(C)=C/CNC(=O)C[C@H]1C[C@H](C(=O)N2CCCCC2)[C@@]2(C)c3[nH]c4cc(CCC(=O)N(C)C)ccc4c3CCN2C1=O	-2.3%	?	31.6µM*	?	-21.2%	-46.9%
O=C(NNC(=O)c1ccccc1[N+](=O)[O-])Nc1ccc(Cl)cc1	3.5%	3.4%	i	-8.9%	11.4%	2.4%
COc1cc(C2C(=O)N(C3CCCCCC3)CC(=O)N2CCC2=CCCCC2)ccc1OC(C)C (stereo not drawn)	/	/	/	1.9%	/	-5.0%
C/C(N=Nc1nc2ccccc2s1)=N\Nc1ccccc1O	13µM*	?	?	11.2µM*	14.6µM*	-97.4%
Cc1ccc(C)c(N2CCN(C(=O)c3noc4c3CCCCC4)CC2)c1	/	/	/	12.6µM*	/	-27.2%
Cc1ccc(Cl)cc1NS(=O)(=O)c1ccc2oc(=O)c3ncn(C)c3c2c1	/	/	/	15.8µM*	/	10µM*
CC(C)(C)c1cc(NCc2ccccn2)n2ncc(-c3ccc(Cl)cc3)c2n1	16.1%	/	i	-12.6%	2.1%	-12.4%
OCC1(CCOc2ccccc2)CCN(CC2=Cc3cc(Cl)ccc3OC2)CC1	-22.1%	?	i	?	18.4µM*	-68.3%
O=C(NCCCN1CCOCC1)NC1CCCCC1	-1.7%	3.9%	i	10.0%	-4.0%	2.6%
CC(C)=CCN1CCN(CCC2=C(C)CCCC2(C)C)CC1CCO (stereo not drawn)	-6.1%	-16.7%	i	-11.1%	-0.1%	-25.9%
NC(=O)N/N=C/c1cn(-c2ccccc2)nc1-c1cccs1	23.1µM*	36.9%	i	-0.5%	10.3µM*	-25.3%
CN(C)c1nc(=NCc2ccco2)ss1	-3.2%	/	0.1µM*	0.316µM*	-5.7%	-74.4%
SMILES	HT1080NT lethal	ATXN2 expr inh	S2 tox	TGFb inhibitor	HT1080 IDH1KD tx	HepG2 tox
CN1CC2(Cc3cc([N+](=O)[O-])ccc31)C(=O)OC(C)(C)OC2=O	/	/	/	-6.3%	/	1.1%
CC1=NN(c2ccccc2)C(=O)C1N=Nc1ccc(N)cc1 (stereo not drawn)	-17.1%	2.6%	?	-21.0%	23.1µM*	-40.8%
Nc1ccc(C(=O)OCC(O)CO)cc1 (stereo not drawn)	/	-1.1%	i	/	/	/
COc1ccc(C)cc1Nc1n[n+](-c2ccccc2)c(-c2c(Cl)cccc2Cl)s1	?	0.0%	11.2µM*	?	?	12.6µM*
Cc1sc2ncn(CC(=O)N3CCN(c4ccccc4)CC3)c(=O)c2c1S(=O)(=O)N1CCC(C)CC1	/	-7.9%	i	?	/	-19.5%
COc1ccc(C=CC(=O)c2ccc([N+](=O)[O-])cc2)cc1	12.2%	-17.7%	i	0.0%	-20.1%	14.5%
Cn1cnc([N+](=O)[O-])c1S(=O)(=O)Nc1ccccc1	10.3µM*	0.7%	i	-5.5%	?	-24.1%
COc1ccc(NC(=O)N(C)C[C@H]2Oc3c(NC(=O)c4ccncc4)cccc3C(=O)N([C@H](C)CO)C[C@@H]2C)cc1	24.0%	-3.4%	i	1.1%	-4.1%	7.8%
O=C(CC1Sc2ccc(C(F)(F)F)cc2NC1=O)Nc1ccc(Cl)c(C(F)(F)F)c1 (stereo not drawn)	/	?	i	14.1µM*	/	-96.7%
c1ccc(-c2nc3ccccc3[nH]2)nc1	-10.9%	21.0%	i	-13.3%	-20.6%	-46.9%
Nc1nnnn1/N=C/c1ccc(O)cc1	16.5%	0.3%	i	1.5%	17.7%	1.9%
COc1ccc(NC(=S)NCCC(c2ccccc2)c2ccccc2)c(OC)c1	-20.3%	-26.3%	i	?	22.4µM*	-21.4%
CCCC12CN3CC(C)(CN(C1)C3c1ccc(OCc3ccccc3)cc1)C2=O (stereo not drawn)	/	4.7%	i	-16.0%	/	-3.2%
O=C(Nc1ccc2nc(SCC(=O)N3CCCC3)sc2c1)c1cccc(F)c1	/	/	/	0.0%	/	-10.8%
O=C(NC1CC1)c1ccc2nc(-c3ccco3)c(-c3ccco3)nc2c1	/	/	/	-16.0%	/	-11.5%
C=CC[C@H](CC(=O)N(CCO)Cc1ccccc1)C(=O)N[C@H](COC(=O)[C@@H](CC=C)Cc1ccc(F)cc1)Cc1ccccc1	16.4µM*	?	/	?	?	1.4%
OC(CNCCc1ccc(C(F)(F)F)cc1)COC(c1ccccc1)c1ccccc1 (stereo not drawn)	?	28.2µM*	?	?	?	-95.7%
CCCSc1ncc(Cl)c(C(=O)Nc2ccc(S(=O)(=O)N3CCCCC3C)cc2)n1 (stereo not drawn)	/	/	/	/	/	-5.8%
Cc1c(CCOC(=O)C23CC4CC(CC(C)(C4)C2)C3)sc[n+]1Cc1ccccc1	?	-31.0%	i	?	23.1µM*	-38.1%
